This note sets out measurements from PubChem BioAssay (NCATS).

Records with an inconclusive call do not appear. Unmarked numbers belong to inactive results. Calls of active or inactive are those of the source. The call rests on the fitted dose curve; in most records, active means well fitted curve in the direction sought with a large enough effect; inconclusive means small, poorly fitted or top-dose-only effect, or another doubt; inactive means no such curve, though single readings can be large; an effect the other way counts as inactive or inconclusive.

In one experiment the test system is Zika virus NS2B-NS3 protease. Put plainly: Primary screen GU AMC qHTS for Zika virus inhibitors (AID 1347154).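 Further: 0% = no-inhibitor control and -100% = no-enzyme control; nearly all actives have a fitted effect of over 70% in size.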 The following applies: Zika NS2B-NS3 unlinked protease, AMC fluorogenic substrate; series mostly up to 54.1 µM; activity change, negative = inhibition: at the top concentration. Summed up: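 Unlinked Zika NS2B hydrophilic domain–NS3 protease complex at 25 nM in 10 mM Tris-HCl pH 8.0, 0.01% Tween 20, with an AMC peptide substrate. Fluorescence change (340/450 nm) over 15 min at room temperature, normalized to controls, fitted to 4-parameter Hill.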
A general note: Quantitative high-throughput screening tests each substance at several concentrations.
For `COc1cccc2c1C(=O)c1c(O)c3c(c(O)c1C2=O)C[C@@](O)(C(C)=O)C[C@@H]3O[C@H]1C[C@H](N)[C@H](O)[C@H](C)O1`, the Potency result was “inactive”.
As for `CC(=O)Oc1ccc(C(c2ccc(OC(C)=O)cc2)c2ccccn2)cc1`, the “activity change, negative = inhibition” value was -5.57%.
With `CC(=O)OCC(=O)[C@@]1(OC(C)=O)[C@@H](C)C[C@H]2[C@@H]3C[C@H](F)C4=CC(=O)C=C[C@]4(C)[C@@]3(F)[C@@H](O)C[C@@]21C`, the “activity change, negative = inhibition” value is -1.77%.
On the same count and under the same terms, the value for `CC(=O)OCC(=O)NCCCOc1cccc(CN2CCCCC2)c1` was -3.17%; that for `Cc1ccc(Nc2c(F)cccc2Cl)c(CC(=O)O)c1` was -3.72%.
As for `COc1cc(N)c(Cl)cc1C(=O)NC1CCN(CCCOc2ccc(F)cc2)CC1OC` (configuration not stated), the “activity change, negative = inhibition” value was 3.37%.
Consider `CCN1CCN(c2cc3c(cc2F)c(=O)c(C(=O)O)cn3C2CC2)CC1`, for which the “activity change, negative = inhibition” value is -17.2%.
The same measure, in the same setting: the value for `COC(=O)C1=C(C)NC(C)=C(C(=O)O[C@@H]2CCCN(Cc3ccccc3)C2)[C@@H]1c1cccc([N+](=O)[O-])c1` was -13.5%.
Same read-out and setting: the value for `OC[C@H]1O[C@H](O[C@]2(CCl)O[C@H](CCl)[C@@H](O)[C@@H]2O)[C@H](O)[C@@H](O)[C@H]1Cl` was -6.73%.
Same read-out and setting: the value for `Cc1ccccc1C(=O)Nc1ccc(C(=O)N2CCCC(N(C)C)c3ccccc32)cc1` (configuration not stated) was -0.718%; that for `C[C@H]1[C@H](NC(=O)/C(=N/OC(C)(C)C(=O)O)c2csc(N)n2)C(=O)N1S(=O)(=O)O` (stereo in doubt) was 0.607%.
Consider `Oc1c(I)cc(Cl)c2cccnc12`, for which the “activity change, negative = inhibition” value is -10.6%.
With `CN(C)/N=N/c1nc[nH]c1C(N)=O`, the “activity change, negative = inhibition” value was 3.15%.
On to `Oc1c(I)cc(I)c2cccnc12`, for which the “activity change, negative = inhibition” value was -2.13%.
Same read-out and setting: the value for `C=C(CC)C(=O)c1ccc(OCC(=O)O)c(Cl)c1Cl` was 2.43%.
`CN1CCCC(CC2c3ccccc3Sc3ccccc32)C1` (configuration not stated): the “activity change, negative = inhibition” value is -2.61%.
As for `OC[C@@H](O)[C@@H](O[C@@H]1O[C@H](CO)[C@H](O)[C@H](O)[C@H]1O)[C@H](O)[C@@H](O)CO`, the “activity change, negative = inhibition” value is -2.81%.
Still for that read-out and setting: the value for `C[C@H](O)C(=O)Nc1c(I)c(C(=O)NC(CO)CO)c(I)c(C(=O)NC(CO)CO)c1I` was -6.58%.
Still for that read-out and setting: with `CCN1CCCC1=O` the figure was -2.42%; with `CC(=O)OCC(=O)[C@@]1(O)CC[C@H]2[C@@H]3CCC4=CC(=O)C=C[C@]4(C)[C@H]3[C@@H](O)C[C@@]21C`, 5.81%.
Same read-out and setting: the value for `COc1ccc(/C=C/C(=O)c2ccc(OC)cc2OC)cc1` was -18.2%.

The test system of the next experiment is Zika virus NS2B-NS3 protease (unlinked complex). Put plainly: Primary screen GU Rhodamine qHTS for Zika virus inhibitors: Unlinked NS2B-NS3 protease assay (AID 1347159). Further: on the % scale 0 is the no-effect control and ±100 the full control effect; nearly all actives have a fitted effect of over 60% in size. The following applies: Recombinant ZIKV NS2B-NS3 protease, Rhodamine110 substrate fluorescence; series mostly up to 107 µM; activity change, negative = inhibition: at the top concentration. Summed up:
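Noncovalent NS2B hydrophilic domain–NS3 protease domain complex (25 nM) preincubated 15 min at room temperature with compounds (up to 114 microM) in 10 mM Tris-HCl pH 8.0, 0.01% Tween 20; 1.5 microM Rhodamine110 substrate added, fluorescence change over 15 min fitted to Hill equation.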
For the compound `Cc1ccc(C(=O)C(C)CN2CCCCC2)cc1` (configuration not stated), the “activity change, negative = inhibition” value was 3.5%.
The same measure, in the same setting: with `CC(=O)OCC(=O)[C@@]1(O)[C@H](C)C[C@H]2[C@@H]3CCC4=CC(=O)C=C[C@]4(C)[C@@]3(F)[C@@H](O)C[C@@]21C` the figure was -2.51%; with `CN1C(CCl)Nc2cc(Cl)c(S(N)(=O)=O)cc2S1(=O)=O` (configuration not stated), -19%.
The same measure, in the same setting: the value for `CC(C)(C)NC(=O)[C@@H]1CN(Cc2cccnc2)CCN1C[C@@H](O)C[C@@H](Cc1ccccc1)C(=O)N[C@H]1c2ccccc2C[C@H]1O` was 22.3%; that for `CN1CCN(C(c2ccccc2)c2ccccc2)CC1` was 70.8%; that for `CC(C)n1nc(-c2cc3cc(O)ccc3[nH]2)c2c(N)ncnc21` was -0.422%.
Still for that read-out and setting: the value for `Cc1ccc(Nc2c(F)cccc2Cl)c(CC(=O)O)c1` was -15.5%.
Turning to `COC(=O)C1=C(C)NC(C)=C(C(=O)O[C@@H]2CCCN(Cc3ccccc3)C2)[C@@H]1c1cccc([N+](=O)[O-])c1`, the “activity change, negative = inhibition” value is 40.3%.
On to `OC[C@H]1O[C@H](O[C@]2(CCl)O[C@H](CCl)[C@@H](O)[C@@H]2O)[C@H](O)[C@@H](O)[C@H]1Cl`, for which the “activity change, negative = inhibition” value was 7.78%.
Same read-out and setting: the value for `Cc1ccccc1C(=O)Nc1ccc(C(=O)N2CCCC(N(C)C)c3ccccc32)cc1` (configuration not stated) was 5%; that for `CC(=O)OCC(=O)[C@@]1(O)CC[C@H]2[C@@H]3CCC4=CC(=O)C=C[C@]4(C)[C@H]3[C@@H](O)C[C@@]21C` was -3.3%.

Another experiment relates to Zika virus NS2B-NS3 protease (linked construct). The experiment can be described thus: Primary screen NINDS Rhodamine qHTS for Zika virus inhibitors (AID 1347160). Further: nearly all actives have a fitted effect of over 55% in size. On activity change, negative = inhibition: on the % scale 0 is the no-effect control and ±100 the full control effect. The following applies: purified NS2B-NS3 protease, Rhodamine110 substrate fluorescence; series mostly up to 57.1 µM; activity change, negative = inhibition: at the top concentration. Put shortly: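 Purified linked NS2B-NS3 protease (NS2B hydrophilic domain joined to NS3 protease by flexible linker), 25 nM in 10 mM Tris-HCl pH 8.0, 0.01% Tween 20. Compounds titrated, 15 min preincubation at room temperature; 1.5 microM Rhodamine110 substrate, FITC fluorescence change over 15 min.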
In the case of `Cc1ccc(C(=O)C(C)CN2CCCCC2)cc1` (configuration not stated), the “activity change, negative = inhibition” value is 43.3%.
`CC(=O)OCC(=O)[C@@]1(O)[C@H](C)C[C@H]2[C@@H]3CCC4=CC(=O)C=C[C@]4(C)[C@@]3(F)[C@@H](O)C[C@@]21C`: the call was inactive.
For the compound `CN1C(CCl)Nc2cc(Cl)c(S(N)(=O)=O)cc2S1(=O)=O` (configuration not stated), the “activity change, negative = inhibition” value is 15.3%.
Turning to `CC(C)(C)NC(=O)[C@@H]1CN(Cc2cccnc2)CCN1C[C@@H](O)C[C@@H](Cc1ccccc1)C(=O)N[C@H]1c2ccccc2C[C@H]1O`, the compound was called inactive.
Still for that read-out and setting: with `CN1CCN(C(c2ccccc2)c2ccccc2)CC1` the entry was “inactive”.
Consider `CC(C)n1nc(-c2cc3cc(O)ccc3[nH]2)c2c(N)ncnc21`, for which the “activity change, negative = inhibition” value is 3.77%.
The same measure, in the same setting: the value for `COC(=O)C1=C(C)NC(C)=C(C(=O)O[C@@H]2CCCN(Cc3ccccc3)C2)[C@@H]1c1cccc([N+](=O)[O-])c1` was -16%; that for `OC[C@H]1O[C@H](O[C@]2(CCl)O[C@H](CCl)[C@@H](O)[C@@H]2O)[C@H](O)[C@@H](O)[C@H]1Cl` was 34.9%.
For the compound `Cc1ccccc1C(=O)Nc1ccc(C(=O)N2CCCC(N(C)C)c3ccccc32)cc1` (configuration not stated), the “activity change, negative = inhibition” value is 17.2%.
On the same count and under the same terms, the value for `CC(=O)OCC(=O)[C@@]1(O)CC[C@H]2[C@@H]3CCC4=CC(=O)C=C[C@]4(C)[C@H]3[C@@H](O)C[C@@]21C` was 12.5%.
